From PubChem BioAssay (EPA / NIEHS) come the findings set out here.

The nature of assay [1]: BSK_LPS_SRB: Viability Assessment in the BioMAP Diversity Plus: LPS Assay (AID 2283079).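 Note: total protein by sulforhodamine B absorbance as a cytotoxicity measure; measured one day after compound addition; fitted in both directions against DMSO so loss or gain of signal counts.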 The note with it: primary human HUVEC with PBMC. An outline of the steps: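 Co-culture of human umbilical vein endothelial cells and PBMC, read 24 h after dosing. Total protein by 0.1% SRB staining after 10% TCA fixation, absorbance at 560 nm; bidirectional fit against DMSO.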
Read-out in assay [2]: Interleukin-1 alpha (IL1a), IL1A (gene 3552)
Description: BSK_LPS_IL1a: BioMAP Diversity Plus: LPS Assay for Interleukin-1 alpha (IL1a) Biomarker Activity (AID 2283080). Particulars: primary human HUVEC with PBMC; actives raise or lower the signal. An outline of the steps:
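Human umbilical vein endothelial cells co-cultured with PBMC and stimulated with LPS; IL-1a measured by ELISA 24 h after dosing. Bidirectional fitting against DMSO; cytotoxicity checked by SRB staining in parallel cultures.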

Read-out in assay [3]: Monocyte Chemoattractant Protein-1 (MCP1), CCL2 (gene 6347)
Description: BSK_LPS_MCP1: BioMAP Diversity Plus: LPS Assay for Monocyte Chemoattractant Protein-1 (MCP1) Biomarker Activity (AID 2283081).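 For AC50: secreted MCP-1 protein quantified by ELISA in culture supernatant.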 The note with it: primary human HUVEC with PBMC; actives raise or lower the signal. An outline of the steps: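 Human umbilical vein endothelial cells co-cultured with PBMC, LPS-stimulated; secreted MCP-1 measured by ELISA 24 h after compound addition. Bidirectional curve fitting against DMSO baseline; SRB total-protein staining in parallel cultures for cytotoxicity.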

Assay [4] in a line: BSK_LPS_PGE2: BioMAP Diversity Plus: LPS Assay for Prostaglandin E2 (PGE2) Biomarker Activity (AID 2283082).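 For AC50: secreted prostaglandin E2 measured by ELISA in LPS-stimulated co-culture.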 The note with it: primary human HUVEC with PBMC; actives raise or lower the signal. An outline of the steps:
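HUVEC plus human PBMC co-culture stimulated with LPS; secreted PGE2 quantified by ELISA 24 h after chemical dosing. Activity fitted bidirectionally against DMSO baseline; parallel SRB staining (0.1% SRB after 10% TCA fixation, 560 nm) flags overt cytotoxicity.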

Read-out in assay [5]: Macrophage colony-stimulating factor (MCSF), CSF1 (gene 1435)
Kind of assay: BSK_LPS_MCSF: BioMAP Diversity Plus: LPS Assay for Macrophage colony-stimulating factor (MCSF) Biomarker Activity (AID 2283083). The note with it: primary human HUVEC with PBMC; actives raise or lower the signal. An outline of the steps: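 HUVEC–PBMC co-culture, M-CSF measured by ELISA 24 h after chemical dosing. Fitted in both directions relative to DMSO as negative control; overt cytotoxicity assessed by SRB total-protein staining in parallel cultures.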

Read-out in assay [6]: Tissue Factor, F3 (gene 2152)
Kind of assay: BSK_LPS_TissueFactor: BioMAP Diversity Plus: LPS Assay for Tissue Factor Biomarker Activity (AID 2283084). Particulars: primary human HUVEC with PBMC; actives raise or lower the signal. An outline of the steps:
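Human umbilical vein endothelial cells co-cultured with PBMC were dosed with compound. Cell-surface CD142 was measured by ELISA 24 h later. Activity was fitted bidirectionally against DMSO, with SRB total-protein staining in parallel cultures for cytotoxicity.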

Read-out in assay [7]: Tumor necrosis factor (Homo sapiens) (UniProt P01375)
Description: BSK_LPS_TNFa: BioMAP Diversity Plus: LPS Assay for Tumour Necrosis Factor alpha (TNFa) Biomarker Activity (AID 2283085).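 For AC50: TNFa protein level quantified by ELISA in the co-culture.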 The note with it: primary human HUVEC with PBMC; actives raise or lower the signal. An outline of the steps:
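Human umbilical vein endothelial cells co-cultured with PBMC and stimulated with LPS. TNFa was measured by ELISA 24 h after chemical dosing, fitted bidirectionally relative to DMSO.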

Read-out in assay [8]: Vascular cell adhesion molecule 1 (VCAM1), VCAM1 (gene 7412)
Kind of assay: BSK_LPS_VCAM1: BioMAP Diversity Plus: LPS Assay for Vascular cell adhesion molecule 1 (VCAM1) Biomarker Activity (AID 2283086). The note with it: primary human HUVEC with PBMC; actives raise or lower the signal. An outline of the steps:
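Human umbilical vein endothelial cells co-cultured with PBMC and stimulated with LPS; VCAM-1 measured by ELISA 24 h after dosing. Bidirectional curve fitting against DMSO baseline; cytotoxicity tracked in parallel by SRB total-protein staining.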

Read-out in another assay: CD38, CD38 (gene 952)
Kind of assay: BSK_SAg_CD38: BioMAP Diversity Plus: SAg Assay for CD38 Biomarker Activity (AID 2283087). Particulars: primary human HUVEC with PBMC; actives raise or lower the signal. An outline of the steps:
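Human HUVEC plus PBMC co-culture stimulated with superantigen; CD38 measured by ELISA 24 h after chemical dosing. Fluorescence read-out, bidirectional fit against DMSO; cytotoxicity tracked in parallel by SRB and Alamar Blue.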

Read-out in the next assay: CD40, CD40 (gene 958)
Description: BSK_SAg_CD40: BioMAP Diversity Plus: SAg Assay for CD40 Biomarker Activity (AID 2283088). The note with it: primary human HUVEC with PBMC; actives raise or lower the signal. An outline of the steps: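 HUVEC plus PBMC co-culture, superantigen-activated, with CD40 read by ELISA 24 h after dosing. Curves fitted in both directions against DMSO. Overt cytotoxicity checked by parallel SRB total-protein staining.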

Values joined by “and” are separate entries in the source; they are usually repeats but may differ in a detail not shown here. Equal entries are not always repeated. Where a structure was tested more than once in an assay, its records may differ in their call. Active and inactive are the calls of the source. Rule for the calls: active = hit-call score of the fitted dose curve at least 0.9, where 1 is the maximum; inactive = score below 0.9.

Tumor necrosis factor (Homo sapiens), sequence (P01375 whole entry, looked up): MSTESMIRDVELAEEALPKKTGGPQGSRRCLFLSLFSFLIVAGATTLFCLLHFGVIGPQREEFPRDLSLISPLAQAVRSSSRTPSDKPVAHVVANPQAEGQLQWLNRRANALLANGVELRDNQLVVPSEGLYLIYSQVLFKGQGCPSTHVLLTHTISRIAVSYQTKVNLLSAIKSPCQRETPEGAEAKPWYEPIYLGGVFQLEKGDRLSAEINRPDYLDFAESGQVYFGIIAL

For the compound `C=CC1(C)OC(=O)N(c2cc(Cl)cc(Cl)c2)C1=O` (stereo unspecified), the outcome in assay [1], in assay [2], in [3], in assay [4], in [5] and in [6] was inactive. For the same compound, the outcome in assay [7] was “inactive”; in assay [8], “inactive”; with CD38, CD38 (gene 952) it was “inactive”; with CD40, CD40 (gene 958) it was “inactive”.

Turning to `COc1nc(C)nc(NC(=O)NS(=O)(=O)c2ccccc2Cl)n1`, the result in assay [1], in assay [2], in assay [3], in assay [4], in assay [5] and in assay [6] was inactive. In addition, the outcome was “inactive” in [7]; “inactive” in [8]; “inactive” with CD38, CD38 (gene 952); “inactive” with CD40, CD40 (gene 958).

Consider `CCCC1COC(Cn2cncn2)(c2ccc(Cl)cc2Cl)O1` (stereo unspecified), for which the outcome in assay [1], in assay [2], in assay [3], in assay [6], in [7] and in [8] was inactive. In addition, the outcome is “inactive” with CD38, CD38 (gene 952) and “inactive” with CD40, CD40 (gene 958). The AC50 (commonly the concentration giving half of the maximal activity seen) in assay [4] is 6.44 µM (active).

Regarding `CON(C)C(=O)Nc1ccc(Cl)c(Cl)c1`, the result in [1], in assay [2], in assay [3], in [6], in assay [7] and in assay [8] was inactive. The outcome with CD38, CD38 (gene 952) is “inactive”; in the assay with CD40, CD40 (gene 958) it was “inactive”. For the same compound, the half-maximal activity concentration (AC50) in assay [4] is 6.39 µM (active); in assay [5] it was 7.53 µM (active).

On to `CC1COC(Cn2cncn2)(c2ccc(Oc3ccc(Cl)cc3)cc2Cl)O1` (stereo unspecified), for which the AC50 in assay [1] was 28.8 µM (active); in assay [2], 32 µM (active); in assay [3] it was 31.7 µM (active); in assay [4], 0.172 µM (active); in assay [5], 27.6 µM (active); in assay [6] it was 30.2 µM (active). The AC50 in [7] was 31.5 µM (active); in assay [8], 29.7 µM (active); in the assay with CD38, CD38 (gene 952), 19.4 µM (active); in the assay with CD40, CD40 (gene 958), 18.4 µM (active).

With `CCOC(=O)C(Cl)Cc1cc(-n2nc(C)n(C(F)F)c2=O)c(F)cc1Cl` (stereo unspecified), the result in assay [1], in assay [2], in assay [3], in assay [4], in [5] and in assay [6] was inactive. Moreover, the outcome was “inactive” in [7]; “inactive” in assay [8]; “inactive” with CD38, CD38 (gene 952); “inactive” with CD40, CD40 (gene 958).

Regarding `O=C(Nc1ccccc1)Nc1ccnc(Cl)c1`, the outcome in [1] was “inactive”; in assay [2], “inactive”; in assay [5], “inactive”; in [6], “inactive”; in assay [8], “inactive”; with CD38, CD38 (gene 952), “inactive”. In addition, the result in the assay with CD40, CD40 (gene 958) was inactive. The AC50 is 9.85 µM (active) in [3], 6.08 µM (active) in assay [4] and 31.1 µM (active) in [7].

On to `Cc1ccc(-c2c(Cl)nc(C#N)n2S(=O)(=O)N(C)C)cc1`, for which the AC50 in [1] was 26 µM (active); in assay [3], 29.6 µM (active); in assay [4] it was 30 µM (active); in [5], 31.5 µM (active); in [8], 34 µM (active); in the assay with CD38, CD38 (gene 952), 22.5 µM (active). Besides, the AC50 with CD40, CD40 (gene 958) was 20 µM (active). For the same compound, the result in [2], in assay [6] and in assay [7] was inactive.

In the case of `CO/C=C(/C(=O)OC)c1ccccc1Oc1cc(Oc2ccccc2C#N)ncn1`, the outcome in assay [2], in assay [4], in [6], in [7] and in [8] was inactive. Further, the AC50 in assay [3] is 27.1 µM (active) [middle of 4 runs]; in assay [4], 9.64 µM (active); in assay [5], 24.5 µM (active) [middle of 4 runs]; in [6], 35.3 µM (active); in assay [7], 15.5 µM (active); in assay [8], 11 µM (active) and 8.26 µM (active) and 19.7 µM (active). For the same compound, the AC50 is 20 µM (active) [middle of 4 runs] with CD38, CD38 (gene 952) and 20.6 µM (active) [middle of 4 runs] in the assay with CD40, CD40 (gene 958).

As to `CCCCC(CC)COC(=O)c1ccccc1C(=O)OCC(CC)CCCC` (stereo unspecified), the AC50 was 4.97 µM (active) in [1]; 4.51 µM (active) in assay [5]; 12.3 µM (active) in assay [7]; 7.36 µM (active) with CD38, CD38 (gene 952). Further, the outcome in [2] was “inactive”; in [3], “inactive”; in assay [4], “inactive”; in [6], “inactive”; in [8], “inactive”; with CD40, CD40 (gene 958), “inactive”.

Turning to `CCNc1nc(Cl)nc(NCC)n1`, the outcome in [1], in [2], in assay [3], in assay [4], in assay [5] and in assay [6] was inactive. For the same compound, the outcome is “inactive” in [8]; “inactive” in the assay with CD38, CD38 (gene 952); “inactive” with CD40, CD40 (gene 958). Further, the concentration at half-maximal activity (AC50) in assay [7] is 8.37 µM (active).

As to `CNC(=S)S`, the AC50 was 26.1 µM (active) in [1]; 20 µM (active) in assay [3]; 8.25 µM (active) in [4]; 9.92 µM (active) in assay [5]; 7.49 µM (active) in [7]; 12.4 µM (active) in [8]. In addition, in the assay with CD38, CD38 (gene 952), the AC50 was 13.7 µM (active). In addition, the outcome was “inactive” in assay [6] and “inactive” with CD40, CD40 (gene 958).

As for `COc1cnc(OC)n2nc(NS(=O)(=O)c3c(OCC(F)F)cccc3C(F)(F)F)nc12`, the result in assay [1], in assay [2], in assay [3], in assay [4], in assay [5] and in assay [6] was inactive. The outcome was “inactive” in assay [7]; “inactive” in assay [8]; “inactive” with CD38, CD38 (gene 952); “inactive” with CD40, CD40 (gene 958).
